# Results from PubChem BioAssay (NCATS).
# Records with an inconclusive call do not appear. Where a call stands in place of a potency, no number is given. Values without a mark were called inactive. The source made the active and inactive calls. Calls come from the whole dose curve; as a rule, active = well fitted inhibition curve with a large enough effect; inconclusive = small, poorly fitted or top-dose-only effect; inactive = no such curve, though single readings can be large or run the other way.
# Tested on: Zika virus NS2B-NS3 protease (linked construct)
# Assay: Primary screen NINDS Rhodamine qHTS for Zika virus inhibitors (AID 1347160); note: nearly all actives have a fitted effect of over 55% in size
# Conditions: purified NS2B-NS3 protease, Rhodamine110 substrate fluorescence; series mostly up to 57.1 µM
# In short: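 Aprotinin served as in-plate control. Conditions: 25 nM linked NS2B-NS3, pH 8.0 Tris buffer, titrated compounds, 15 min preincubation and 15 min reaction with 1.5 microM Rhod110 substrate at room temperature.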
SMILES,Potency,"activity change, negative = inhibition"
C/C(=C\CCC(C)CCO)C(=O)O[C@@H]1[C@@H](O)[C@H](OC2OC=C(C(=O)O)C3CCC(C)(O)C23)O[C@H](CO)[C@H]1O (some centres undefined),inactive,–
C[C@@H]1O[C@@H](O[C@H]2[C@H](O[C@H]3[C@H](O[C@H]4CC[C@@]5(C)C(CC[C@]6(C)C5CC=C5[C@@H]7CC(C)(C)C[C@@H](O)[C@]7(C)CC[C@]56C)[C@@]4(C)CO)O[C@H](C(=O)O)[C@@H](O)[C@@H]3O)OC[C@H](O)[C@@H]2O)[C@H](O)[C@H](O)[C@H]1O (some centres undefined),inactive,–
CC(=O)c1cc(C(=O)N[C@@H](C)Cn2ccc(-c3ccc(C#N)c(Cl)c3)n2)[nH]n1,inactive,–
Cc1cc2c(F)c(Oc3ncnn4cc(OCC(C)O)c(C)c34)ccc2[nH]1 (centres undefined),inactive,–
CC(O)c1cc(C(=O)N[C@@H](C)Cn2ccc(-c3ccc(C#N)c(Cl)c3)n2)n[nH]1 (some centres undefined),inactive,–
COc1cc(O)c2c(c1)C1=CC(O)C(O)CC1(C)OC2=O (centres undefined),inactive,–
O=C(Nc1ccn[nH]1)c1c(F)cccc1F,inactive,–
O=C(OCC1=CC(O)C2C=CO[C@@H](O[C@@H]3O[C@H](CO)[C@@H](O)[C@H](O)[C@H]3O)C12)c1ccccc1 (some centres undefined),inactive,–
C[C@@]1(O)[C@H](O)[C@@H](CO)O[C@H]1n1ccc(N)nc1=O,inactive,–
CCN(CC)CCN(Cc1ccc(-c2ccc(C(F)(F)F)cc2)cc1)C(=O)Cn1c(SCc2ccc(F)cc2)nc(=O)c2c1CCC2,inactive,–
CCO[C@@H]1OC(=O)C[C@@H]1NC(=O)[C@@H]1CCCN1C(=O)[C@@H](NC(=O)c1ccc(N)c(Cl)c1)C(C)(C)C,inactive,–
CC1(C)CCCC2(C)C(CO)C(CO)=CCC12 (centres undefined),inactive,–
C/C=C/c1ccc(O[C@@H]2O[C@H](CO)[C@@H](O)[C@H](O)[C@H]2O)c(OC)c1,inactive,–
COC(=O)c1ccccc1O[C@@H]1O[C@H](CO)[C@@H](O)[C@H](O)[C@H]1O[C@@H]1O[C@@H](C)[C@H](O)[C@@H](O)[C@H]1O,inactive,–
O=C1NC2CCc3nc4ccccc4c(=O)n3C2=Nc2ccccc21 (centres undefined),inactive,–
Cc1cc(C(N)=O)ccc1-n1c(CCC(=O)O)ccc1-c1ccc(-n2ccnc2)cc1,inactive,–
C[C@@H]1O[C@@H](O[C@H]2[C@H](O[C@H]3[C@H](O)[C@@H](C(=O)O)O[C@@H](O[C@H]4CC[C@@]5(C)C(CC[C@]6(C)C5CC[C@]57OC[C@@]8(CCC(C)(C)CC85)[C@H](O)C[C@]76C)C4(C)C)[C@@H]3O[C@@H]3O[C@H](CO)[C@@H](O[C@@H]4OC[C@@H](O)[C@H](O)[C@H]4O)[C@H](O)[C@H]3O)O[C@H](CO)[C@H](O)[C@@H]2O)[C@H](O)[C@H](O)[C@H]1O (some centres undefined),–,-19.8% [at 10.7 µM]
Cc1cc(Nc2ccc(NC(=O)c3ccc(Nc4ccnc5ccccc45)cc3)cc2)nc(N)n1,inactive,–
O=C(O)c1cc(-c2c(-c3ccccc3)nn3ccccc23)n[nH]c1=O,inactive,–
